Structures are written as SMILES. Results filed as inconclusive are left out. Calls of active or inactive are those of the source. Calls follow the shape of the full dose curve.

A short description of this assay: Primary qHTS to identify inhibitors of SARS-CoV-2 cell entry (AID 1645846). Also: nearly all actives have a fitted effect of over 45% in size. The conditions noted are these: SARS-CoV-2 pseudovirus cell entry assay, luminescence; activity change, negative = inhibition: at 57.1 µM (top of the series) unless noted; series mostly up to 57.1 µM. The gist of the method: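 Entry measured by luciferase signal 48 h after adding SARS-CoV-2-S pseudotyped MLV particles to HEK293-ACE2 cells preincubated 1 h with compounds. Normalisation: bald particles and spike particles.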
On the technique in general: qHTS replaces the single test concentration by a dilution series.
Consider `CN(C)NC(=O)CCC(=O)O`, for which the activity change, negative = inhibition was -24.7%. As for `COc1ccc(C(=O)c2c(C)n(CCN3CCOCC3)c3cc(I)ccc23)cc1`, the activity change, negative = inhibition is -80.5%.

Consider `CCCC[N+]1(C)[C@H]2CC(OC(=O)[C@H](CO)c3ccccc3)C[C@H]1[C@H]1O[C@H]12` (stereo partly specified), for which the activity change, negative = inhibition was -13.1%.

As for `CCNC(=O)CC1N=C(c2ccc(Cl)cc2)c2cc(OC)ccc2-n2c(C)nnc21` (stereo unspecified), the activity change, negative = inhibition was -16.5%. As for `O=C1C=CC[C@@H]2[C@H]3CCCN4CCC[C@@H](CN12)[C@@H]34`, the Potency entry is “inactive”. In the case of `O=C(Oc1ccc([N+](=O)[O-])cc1)N1CCC(C(O)(c2ccc3c(c2)OCO3)c2ccc3c(c2)OCO3)CC1`, the activity change, negative = inhibition is -17.3%. `Cc1ccccc1-n1c(Cn2cnc3c(N)ncnc32)nc2cccc(C)c2c1=O`: the Potency result was “inactive”. Take `CCCN1CCO[C@@H]2c3cc(O)ccc3OC[C@H]21`: the Potency entry is “inactive”.

Consider `CCN(CC)C(=O)c1ccc(C2=CC3(CCNCC3)Oc3cccc(O)c32)cc1`, for which the activity change, negative = inhibition was -22.9%. As to `O=S(=O)(F)Cc1ccccc1`, the activity change, negative = inhibition was -1.91%. Turning to `O=c1cccc2n1CC1CNC[C@H]2C1`, the activity change, negative = inhibition was -15.2%. `CCOC(=O)c1c(C(C#N)=CN)c2ccc(Cl)c(Cl)c2n1C`: the activity change, negative = inhibition was -10.2%. In the case of `C[C@]12CC[C@@H]3[C@@H](CCC4=CC(=O)CC[C@@H]43)[C@@H]1CC[C@@H]2OC(=O)CCc1ccccc1`, the activity change, negative = inhibition was -12.2%. For `O=S(=O)(CC1CS1)c1ccc(Oc2ccccc2)cc1` (stereo unspecified), the Potency entry is “inactive”.

With `CCCCCC[C@H]1C(=O)O[C@H](C)[C@H](NC(=O)c2cccc(NC=O)c2O)C(=O)O[C@@H](C)[C@@H]1OC(=O)CC(C)C`, the activity change, negative = inhibition was -94.1%. Take `CC(C)[C@H]1C(=O)N[C@H](CO)Cc2c[nH]c3cccc(c23)N1C`: the Potency entry is “inactive”. In the case of `CC[C@@]1(O)C(=O)OCc2c1cc1n(c2=O)Cc2cc3ccccc3nc2-1`, the activity change, negative = inhibition is -94.8%. As to `C[C@]12CC[C@H]3[C@@H](CCC4=CC(=O)CC[C@@]43C)[C@H]1CC[C@H]2OC(=O)CCC1CCCC1`, the activity change, negative = inhibition is -3.52%. In the case of `CN1[C@H]2CC(O)C[C@H]1[C@H]1O[C@H]12` (stereo partly specified), the activity change, negative = inhibition turned out to be 0.905%.

Take `CC(C)[C@]12O[C@H]1[C@@H]1O[C@]13[C@]1(O[C@H]1C[C@H]1C4=C(CC[C@@]13C)C(=O)OC4)[C@@H]2O`: the activity change, negative = inhibition was -93.7%. Turning to `COC(=O)[C@@H](N)CCCN=C(N)N[N+](=O)[O-]`, the activity change, negative = inhibition is -1.1%. Regarding `CCN1C[C@]2(OC(=O)c3ccccc3NC(C)=O)CC[C@H](OC)[C@@]34[C@H]5CC6[C@@H](OC)C[C@](O)(C(C[C@@H]23)[C@@H]14)[C@@]5(O)[C@@H]6OC`, the activity change, negative = inhibition was found to be 1.38%.

In the case of `C#CC1(O)CCC2C3CCC4=CC(=O)CCC4(C)C3CCC21C` (stereo unspecified), the activity change, negative = inhibition is -0.771%. As for `CN[C@@H]1Cc2cccc3[nH]c(=O)n(c23)C1`, the activity change, negative = inhibition amounted to 4.06%. For `COc1ccc2c(c[n+](C)c3c4cc5c(cc4ccc23)OCO5)c1OC`, the activity change, negative = inhibition was -96.4%. Turning to `C[C@](O)(COc1ccc(C#N)cc1)C(=O)Nc1ccc(C#N)c(C(F)(F)F)c1`, the activity change, negative = inhibition was -12.9%.
